Only some compounds are listed: those with a hit (about 3.3% of all), similar ones and a draw of the others.
AmpC detergent – qHTS Inhibitors of AmpC Beta-Lactamase (assay with detergent). AmpC hydrolysis of nitrocefin, absorbance 480 nm, 0.01% Triton. Potency, µM (series often up to 114 µM), without a hit: at the highest dose activity change, negative = inhibition, actives largely listed as inhibitors. 0.041% of 370,000 active. AID 485294, 2010;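 further: potency means the concentration at half of the fitted maximal effect; 0% = no-compound wells and -100% = no-enzyme wells; nearly all actives have a fitted effect of over 25% in size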
Target sequence (P00811 whole entry, looked up): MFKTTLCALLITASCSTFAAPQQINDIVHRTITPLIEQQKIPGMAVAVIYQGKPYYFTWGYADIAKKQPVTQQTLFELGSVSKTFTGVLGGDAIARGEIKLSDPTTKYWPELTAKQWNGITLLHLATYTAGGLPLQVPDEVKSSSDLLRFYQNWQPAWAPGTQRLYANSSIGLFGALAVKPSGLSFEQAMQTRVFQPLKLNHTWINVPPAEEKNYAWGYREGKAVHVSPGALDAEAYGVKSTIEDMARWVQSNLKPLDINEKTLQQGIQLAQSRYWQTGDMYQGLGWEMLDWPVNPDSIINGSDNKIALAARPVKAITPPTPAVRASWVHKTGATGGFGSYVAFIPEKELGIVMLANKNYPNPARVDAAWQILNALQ
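20 mM phosphate pH 7.0 + 0.01% (detergent screen) or 0.0001% Triton X-100; 5.3 nM AmpC reagent; cpd preinc 15 min RT; nitrocefin (800 uM stock) to start; A480 q20 s × 4 min; Activity was normalised to no-enzyme and no-compound control wells.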
RE007 growth inh – qHTS Assay for Inhibitors of the HIV-1 protein Vpr | Potency, µM (top dose mostly 92.2 µM), without a hit: at the top dose activity change, negative = less growth, most hits filed as inhibitors | 0.21% of 360,000 active | S. pombe RE007 Vpr strain, BacTiter-Glo ATP luminescence, 24 h; active means well fitted falling curve with a large enough effect; inconclusive means small, poorly fitted or top-dose-only effect; inactive means no such curve, though single readings can be large or run the other way; further: potency means the concentration at half of the fitted maximal effect; on the % scale 0 is the no-effect control and ±100 the full control effect; nearly all actives have a fitted effect of over 50% in size
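Fission yeast strain RE007, carrying one chromosomally integrated HIV-1 vpr copy, was seeded at OD 0.01 in PMG+AL medium with 23 nL pinned compound. After 24 h at 30 °C and 99% humidity, viability was read by BacTiter-Glo luminescence.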
AmpC inh no detg – qHTS Inhibitors of AmpC Beta-Lactamase (assay without detergent) | AmpC nitrocefin hydrolysis, absorbance 480 nm, 0.0001% Triton | P00811 | AID 485341, 2010 | Potency, µM (top dose mostly 57.1 µM), for inactives: at the highest dose activity change, negative = inhibition, most hits filed as inhibitors | 0.52% of 330,000 active;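 further: potency means the concentration at half of the fitted maximal effect; plate controls were no compound for no effect and no enzyme for full effect; nearly all actives have a fitted effect of over 20% in size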
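AmpC (5.3 nM in the dispensed reagent) in 20 mM phosphate pH 7.0 with 0.01% (detergent screen) or 0.0001% Triton X-100 was preincubated with compounds for 15 min at room temperature. Nitrocefin was then added from an 800 uM solution, and hydrolysis was followed at 480 nm.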
SARS PLpro yeast-1 – qHTS of Yeast-based Assay for SARS-CoV PLP | 0.19% of 330,000 active | AID 485353, 2010 | S. cerevisiae expressing SARS-CoV PLpro, growth rescue | Potency, µM (doses to about 32.9 µM), without a hit: top-dose activity, positive = growth rescue, actives largely listed as activators; calls by dose curve; further: potency means the concentration at half of the fitted maximal effect; 0% is about no effect; nearly all actives have a fitted effect of over 55% in size
Sm TGR inh – qHTS Assay for the Inhibitors of Schistosoma Mansoni Peroxiredoxins; Schistosoma mansoni thioredoxin glutathione reductase (TGR), Q962Y6; purified TGR, DTNB reduction, TNB absorbance 405 nm; Potency, µM (series often up to 114 µM), inactives show at the top dose activity change, negative = inhibition, hits mostly inhibitors; 3% of 360,000 active; further: potency means the concentration at half of the fitted maximal effect; on the % scale 0 is the no-effect control and ±100 the full control effect; nearly all actives have a fitted effect of over 60% in size
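First, TGR (20 nM dispensed) and NADPH were mixed with compound. Second, a 15 min room-temperature incubation followed. Third, further NADPH and then DTNB were added to start the reaction. Finally, TNB absorbance was monitored kinetically.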
Tb PYK inh – qHTS of Trypanosoma Brucei Inhibitors | pyruvate kinase (Trypanosoma brucei), Q57TT1 | TbPYK enzyme, Kinase-Glo Plus ATP luminescence, 45 min | Potency, µM (doses to about 76.8 µM), inactives show top-dose activity, negative = inhibition, hits mostly inhibitors | 0.12% of 410,000 active | AID 624173, 2012; further: potency means the concentration at half of the fitted maximal effect; on the % scale 0 is the no-effect control and ±100 the full control effect; nearly all actives have a fitted effect of over 50% in size
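ADP (130 uM final) triggers the TbPYK reaction after compound addition; incubation is 45 min at room temperature. Kinase-Glo Plus is then added and luminescence imaged. Normalized data are fitted to concentration-effect curves.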
SARS PLpro yeast-2 – qHTS of Yeast-based Assay for SARS-CoV PLP: Hit Validation | calls only | yeast expressing SARS-CoV PLpro, growth phenotype rescue | shares compounds with SARS PLpro yeast-1 | 19% of 1,000 active; call rule not given here
Active calls of the source: *; i = inactive; ? = inconclusive; nt = not tested or not shown; + = active, no number; [ ] = another dose, or the depositor's remark. Unless noted, the call rests on the fitted dose curve; in most records, active means well fitted curve in the direction sought with a large enough effect; inconclusive means small, poorly fitted or top-dose-only effect, or another doubt; inactive means no such curve, though single readings can be large; an effect the other way counts as inactive or inconclusive.

SMILES | AmpC detergent | RE007 growth inh | AmpC inh no detg | SARS PLpro yeast-1 | Sm TGR inh | Tb PYK inh | SARS PLpro yeast-2
CCCCN(C)Cc1c(C)[nH]c2ccc(OCC)cc2c1=O | ? | -5% | -9% | ? | -9% | 1% | i
CCN(NC(=O)C(O)(c1ccccc1)c1ccccc1)C(=O)c1ccccc1 | -16% | 10% | -21% | 14µM* | -1% | 3% | i
CCn1cc(C(=O)N2CCN(c3cccc(Cl)c3)CC2)c(=O)c2cc(S(=O)(=O)N3CCCCC3)ccc21 | -3% | nt | nt | nt | 0% | -2% | nt
CCOc1ccc(CCNC(=O)c2ccc(C)c(-n3cnc4cccnc43)c2)cc1 | 18% | nt | nt | nt | -2% | -2%[15.4 µM] | nt
CCN1C(=NCc2ccccc2)N[C@@H](c2ccccc2)[C@H](C(=O)OC)[C@H]1C | ? | -2% | -14% | ? | 8% | -15% | i
Cc1cccc(C)c1NC(=O)Cn1c(=O)c(N2CCCCC2)c(N)n(C)c1=O | nt | -17% | -13% | 11µM* | nt | -6% | i
Cc1ccccc1OCCSc1nc2ccc(NC(=O)c3cccs3)cc2s1 | 4% | nt | nt | nt | 3% | 0% | nt
Cc1cc(NC(c2ccc(Cl)cc2)c2ccc3cccnc3c2O)no1 (stereo not drawn) | 0% | ? | 4.5µM* | ? | 13µM* | -7% | i
COc1cc(OC)cc(C(=O)NC(=S)NNC(=O)c2cnccn2)c1 | 0% | 11% | -2% | nt | 2% | -23% | i
CCOC(=O)/C(C#N)=C/c1c(OCC)n(CC)c2ccccc12 | -22% | 5% | -9% | 13µM* | -32% | -6% | i
Cc1c(NC(=O)CSc2ccc(Cl)cc2)cccc1-c1nc2ncccc2o1 | -2% | 1% | 17% | ? | 7% | 5% | ?
Cc1ccc(-n2c(=O)c3ccc(C(=O)NCc4ccco4)cc3n(Cc3ccc(Cl)cc3)c2=O)cc1 | 1% | nt | nt | nt | 8% | 4% | nt
Cc1ccc(-c2cc(=O)c3cc(F)ccc3[nH]2)cc1 | -6% | 1% | -8% | ? | 1% | 3% | i
CCOC(=O)c1cnn(Cc2ccccc2)c1N | ? | -12% | -15% | ? | -16% | 0% | i
CCCN1CCN(C(=O)c2noc3c2COc2ccc(C)cc2-3)CC1 | -15% | 4% | 103% | ? | 5µM* | 2% | i
CCc1nnc(NC(=O)c2ccc(S(=O)(=O)N3CCCc4ccccc43)cc2)o1 | -6% | -9% | -46% | 20µM* | -7% | -6% | i
O=C(N/N=C/c1c(O)n(Cc2ccc(F)cc2)c(=O)[nH]c1=O)c1ccccc1O | -2% | -23% | -39% | 11µM* | 35µM* | -8% | i
NC(=NCCc1ccccc1)NS(=O)(=O)c1ccc(F)cc1 | -7% | -8% | -31% | ? | -9% | 5% | i
CCn1cc(C(=O)NCCc2ccc(OC)c(OC)c2)c(=O)c2cc(S(=O)(=O)N3CCC(C)CC3)ccc21 | 2% | nt | nt | nt | 7% | -2% | nt
CN(C(=S)Nc1ccccc1)c1ccccc1 | ? | 10% | 0% | 3% | -31% | -6% | nt
CCOC(=O)N1CCN(c2cc(NCCC(=O)O)c3c4c(onc24)-c2ccccc2C3=O)CC1 | 1% | ? | 222% | -4% | ? | -15% | nt
COc1cccc(NC(=O)Cn2c(=O)n(-c3ccc(Cl)cc3)c(=O)c3oc4ccccc4c32)c1 | -6% | nt | nt | nt | 50% | 3% | nt
COc1ccc(NC(=O)CSc2nc3nc(C)c(Cc4ccc(C)cc4)c(C)n3n2)cc1OC | -3% | nt | nt | nt | 2% | -1% | nt
CCCCCCN(C(=O)CCCN1C(=O)NC(c2ccc([N+](=O)[O-])cc2)C(C(=O)OCc2ccccc2)=C1C)C(C)C(=O)NCCCC (stereo not drawn) | nt | -9% | 16% | ? | nt | 2% | i
CC(C)c1ccc(S(=O)(=O)N2CCC(N3CCN(Cc4ccccc4)C(=O)C3=O)CC2)cc1 | -5% | nt | nt | nt | 2% | -4% | nt
SMILES | AmpC detergent | RE007 growth inh | AmpC inh no detg | SARS PLpro yeast-1 | Sm TGR inh | Tb PYK inh | SARS PLpro yeast-2
C/C(=C\C(=O)c1ccc(C)o1)Nc1ccc2c(c1)OCO2 | -9% | -23% | -14% | ? | 1% | -3% | i
COc1cc2nc(CN3C(=O)c4ccccc4C3=O)oc(=O)c2cc1OC | ? | 20% | -2% | 22µM* | 3% | 5% | i
CCNC(=S)Nc1ccc(C)c(Cl)c1 | 5% | 12% | -12% | ? | 2% | -9% | +
O=C(Nc1ccc(Br)cc1F)c1cc(S(=O)(=O)NC2CCCC2)ccc1F | -8% | nt | nt | nt | 21% | 3% | nt
O=S1(=O)N=C(N/N=C/c2ccccn2)c2ccccc21 | ? | -1% | -8% | 22µM* | -7% | -6% | +
COC(=O)Sc1nc(N2CCOCC2)c2c(c1C#N)CC(C)(C)OC2 | -16% | -12% | 40% | 10µM* | -33% | -23% | +
CCc1cccc(C)c1NC(=O)c1cc(S(=O)(=O)N(C)Cc2ccccc2)ccc1F | -5% | nt | nt | nt | -6% | 6% | nt
O=C(Cn1cnc([N+](=O)[O-])n1)N/N=C/c1cccc2ccccc12 | 3% | -9% | -13% | ? | -5% | 2% | i
CN(CCNC(=O)Cn1c(=O)sc2ccccc21)Cc1ccccc1 | ? | 4% | -4% | ? | 0% | -2% | i
O=C(N/N=C/c1ccc(O)c(O)c1O)/C(=C/c1ccc([N+](=O)[O-])cc1)NC(=O)c1ccccc1 | -4% | -8% | -42% | 2.5µM* | 0% | -11% | i
CC(CNC(=O)Cn1cnc2c(NCc3ccccc3)ncnc21)c1ccccc1 (stereo not drawn) | nt | 8% | -16% | 14µM* | nt | 0% | +
Cc1cc(C)cc(C(=O)N(c2ccccn2)C(C)c2ccco2)c1 (stereo not drawn) | 1% | 10% | 11% | ? | -14% | 3% | i
Cc1cccc(C)c1NC(=O)COC(=O)C1C2CC3OC(=O)C1C3C2 (stereo not drawn) | -6% | -4% | -11% | 11µM* | -20% | -2% | i
CCCN(CC(=O)Nc1ccc(C)cc1Br)CC(=O)Nc1ccc(F)c(F)c1F | -6% | -8% | 43% | ? | -10% | -2% | i
